Inconclusive results are not listed. Where a call stands in place of a potency, no number is given. Active and inactive are the calls of the source. The call rests on the fitted dose curve; in most records, active means well fitted curve in the direction sought with a large enough effect; inconclusive means small, poorly fitted or top-dose-only effect, or another doubt; inactive means no such curve, though single readings can be large or run the other way.

Sequence of Protein phosphatase EYA2 (Homo sapiens) (O00167 whole entry, looked up): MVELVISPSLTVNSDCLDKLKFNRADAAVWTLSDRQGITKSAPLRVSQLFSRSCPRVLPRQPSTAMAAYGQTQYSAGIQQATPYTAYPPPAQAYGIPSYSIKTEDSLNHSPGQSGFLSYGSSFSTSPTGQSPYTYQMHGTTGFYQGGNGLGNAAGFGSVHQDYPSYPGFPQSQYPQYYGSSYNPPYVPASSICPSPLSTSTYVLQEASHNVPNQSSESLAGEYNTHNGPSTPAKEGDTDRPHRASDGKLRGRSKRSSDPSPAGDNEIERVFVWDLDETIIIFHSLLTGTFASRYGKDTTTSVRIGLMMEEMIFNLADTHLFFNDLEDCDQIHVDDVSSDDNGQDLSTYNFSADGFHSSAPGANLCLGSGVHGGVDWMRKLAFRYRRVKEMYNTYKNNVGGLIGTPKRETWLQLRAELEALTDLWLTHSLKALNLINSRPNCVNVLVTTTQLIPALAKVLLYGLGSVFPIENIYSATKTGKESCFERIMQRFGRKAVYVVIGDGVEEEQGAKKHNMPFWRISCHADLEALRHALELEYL

The experiment has as its target Protein phosphatase EYA2 (Homo sapiens) (UniProt O00167). The experiment in a line: Inhibitors of Eya2ED: Hit Confirmation in Primary Screen. To be noted: Recombinant Eya2ED, OMFP fluorescence phosphatase assay; series mostly up to 76.9 µM. The method, boiled down:
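Hits were retested as 12-point titrations. Compound sat 10 min at ambient with Eya2 (0.2 uM in dispense) in HEPES pH 7.5 buffer with NaCl, MgCl2, BSA and DTT, then OMFP substrate (50 uM in dispense) was added. Dephosphorylation was read by fluorescence at 485/525 nm after a further 10 min.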
Consider `CS(=O)(=O)c1ccc2nc(NC(=O)c3cccc([N+](=O)[O-])c3)sc2c1`, for which the Potency entry was “inactive”.
Turning to `O=C(Cc1coc2cc(O)ccc12)NNC(=O)c1ccc(Br)s1`, the Potency entry was “inactive”.
On to `Cc1ccc(Nc2nc(N)nc(CSc3ncccn3)n2)cc1`, for which the Potency result is “inactive”.
To `C=CCC1(C#N)C(=S)NC(C)=C(C(=O)OCC)C1c1ccccc1` (configuration not stated) belongs “inactive”.
The result for `CC(=O)c1ccc(NC(=O)C2(c3ccccc3)CC2(Cl)Cl)cc1` (configuration not stated) reads “inactive”; that for `Cc1cc(C)c(S(=O)(=O)N2CCCCC2CCNC(=O)C(=O)NCCN2CCOCC2)c(C)c1` (configuration not stated), “inactive”.
The result for `COC(=O)/C=C1\NCCNC1=O` reads “inactive”; that for `CCOc1ccc(S(=O)(=O)N2CCN(C(=O)c3sccc3C)CC2)cc1`, “inactive”; that for `O=C(Cc1ccccc1F)NC1CCCN(Cc2ccc(Cl)cc2)C1` (configuration not stated), “inactive”.
For `Cc1cccc(C(=O)Nc2c(C(=O)N(C)C)cnn2-c2ccccc2)c1`, the Potency result was “inactive”.
The result for `CCOC(=O)c1[nH]c(C)c(C(=O)OCC(=O)Nc2sc3c(c2C#N)CCCCC3)c1C` reads “inactive”; that for `COc1cccc(-c2cc(C(F)(F)F)nc(N3CCN(c4ccccc4)CC3)n2)c1`, “inactive”.
Consider `CCOc1ccc(S(=O)(=O)NC(C)C(=O)NCc2ccncc2)cc1` (configuration not stated), for which the Potency entry was “inactive”.
As for `O=C(NN=C1CCCC1)c1[nH]c2ccc(Br)cc2c1-c1ccccc1`, the Potency result is “inactive”.
`Cc1cccn2c(=O)nc(SCC(=O)NCc3ccc(F)cc3)nc12`: the Potency entry was “inactive”.
With `Cc1ccc(NC(=O)CC2C(=O)NC3CCCCC3N2C(=O)c2ccc(F)cc2)cc1C` (configuration not stated), the Potency result is “inactive”.
The result for `O=C(O)C1CC(=O)N(c2ccc(Br)cc2)C1` (configuration not stated) reads “inactive”.
Regarding `S=C1NC[C@H](CC2CCCCC2)N1CC1CCCCC1`, the Potency result was “inactive”.
As for `C#CCOCCOCCOCCNc1nc(N2CCN(C(=O)CCCCCCCCCCNC(=O)[C@H](CCCCN)n3cc(C)nn3)CC2)nc(N2CCN(C(=O)CCCCCCCCCCNC(=O)[C@H](CCCN=C(N)N)n3cc(C[C@@H](C)CC)nn3)CC2)n1`, the Potency was 18.4 µM (active).
Turning to `CCOc1cc(C)c(Cl)cc1S(=O)(=O)NCc1ccco1`, the Potency result was “inactive”.
On to `CCCC(=O)Nc1cccc(NC(=O)c2ccc3c(c2)OCCO3)c1`, for which the Potency result was “inactive”.
Turning to `COc1ccc(NC(=O)CSc2nc3[nH]c(=O)[nH]c(=O)c3s2)cc1OC`, the Potency entry is “inactive”.
Turning to `O=C(Cn1cccc(C(F)(F)F)c1=O)c1ccc(Cl)cc1`, the Potency entry was “inactive”.
As for `C=CCOc1ccc(/C=C/C(=O)OCC(=O)N2CCCc3ccccc32)cc1`, the Potency result was “inactive”.
As for `Cc1nn(-c2nc(-c3ccco3)cc(C(F)(F)F)n2)c(C)c1Cl`, the Potency result was “inactive”.
For `Cc1ccc(C(=O)NCc2ccc(Cl)cc2)o1`, the Potency entry is “inactive”.
Turning to `CC[C@]12c3[nH]c4ccccc4c3CCN1C(=O)C(CC(=O)NCCc1ccccn1)C[C@@H]2C(=O)N1CCN(C(=O)c2ccco2)CC1` (some centres not stated), the Potency result was “inactive”.

For the origin of these results see PubChem BioAssay AID504895 (National Center for Advancing Translational Sciences (NCATS), 2011).
